# Assay outcomes: PubChem BioAssay, National Center for Advancing Translational Sciences (NCATS)
# The entries come from a sample that favours hits as a whole.
# Vaccinia mCherry = qHTS for Stage-Specific Inhibitors of Vaccinia Orthopoxvirus: mCherry Reporter Primary qHTS; Vaccinia virus mCherry reporter infection, fluorescence; Potency, µM (titrated, usually from 36.5 µM), for inactives: at the top dose activity change, negative = inhibition, most hits filed as inhibitors; hit rate 0.63% among 310,000; AID 720579, 2013; calls by dose curve; tested in A549 cells; also: potency is read from the fitted curve at half-maximal effect; % is scaled to controls: 0 for no effect and ±100 for the full control effect; nearly all actives have a fitted effect of over 35% in size
# Vaccinia Venus = qHTS for Stage-Specific Inhibitors of Vaccinia Orthopoxvirus: Venus Reporter Primary qHTS | Vaccinia virus Venus reporter expression, fluorescence | Potency, µM (highest dose often 36.5 µM), for the others: at the highest dose activity change, negative = inhibition, actives largely listed as inhibitors | hit rate 0.46% among 330,000 | AID 720580, 2013; calls by dose curve; tested in A549 cells; also: potency is read from the fitted curve at half-maximal effect; % is scaled to controls: 0 for no effect and ±100 for the full control effect; nearly all actives have a fitted effect of over 30% in size
# Shiga toxin inh = A qHTS for Small Molecule Inhibitors of Shiga Toxin; hit rate 9.2% among 290,000; inhibition, % at 38.7 µM; AID 2315, 2010; Vero cells, Shiga toxin protein synthesis inhibition reporter; in the data active = inhibition mostly above about 28%, no sharp cut-off; inactive = mostly below about 43%; also: 0% is about no effect
# MARV entry inh = qHTS for inhibitors of binding or entry into cells for Marburg Virus; Marburg virus pseudotyped entry inhibition, cell reporter; Potency, µM (highest dose often 37.8 µM), for inactives: at the highest dose activity change, negative = inhibition, hits mostly inhibitors; hit rate 1.8% among 300,000; calls by dose curve; tested in HEK293 cells; also: potency is read from the fitted curve at half-maximal effect; % is scaled to controls: 0 for no effect and ±100 for the full control effect
# Lassa entry inh = qHTS for Inhibitors of binding or entry into cells for Lassa Virus; Lassa virus pseudotype entry inhibition, cell reporter; Potency, µM (series often up to 37.9 µM), inactives show at the highest dose activity change, negative = inhibition, most hits filed as inhibitors; hit rate 1.2% among 300,000; AID 540256, 2011; calls by dose curve; tested in HEK293 cells; also: potency is read from the fitted curve at half-maximal effect; % is scaled to controls: 0 for no effect and ±100 for the full control effect; nearly all actives have a fitted effect of over 50% in size
# Cycloheximide cs = Cycloheximide Counterscreen for Small Molecule Inhibitors of Shiga Toxin; hit rate 12% among 300,000; cell reporter, cycloheximide protein synthesis inhibition counterscreen; max response, %; in the data active = max response mostly above about 13%, no sharp cut-off; inactive = mostly below about 14%; also: read at 38.3 µM for the half of the compounds with a filed dose; 0% is about no effect
# Numbers without * were called inactive; i = inactive; ? = inconclusive; . = no result shown; [ ] = remark or other dose.
SMILES,Vaccinia mCherry,Vaccinia Venus,Shiga toxin inh,MARV entry inh,Lassa entry inh,Cycloheximide cs
Cc1nc2ccccc2c(=O)n1/N=C/c1cccs1,-9%,-12%,50,1%[46.1 µM],6%[46.1 µM],25*
COc1ccc(-c2cc(C(=O)N3CCOCC3)no2)cc1OC,i,-7%,129*,-3%,5%,29*
Cc1ccc(OCC(O)CN2CCOCC2)cc1 (configuration not stated),.,.,.,.,.,-3
COc1ccc(C(=O)Nc2ccc(Nc3ccccc3)cc2)cc1Br,-21%,-18%,.,-14%[46.1 µM],-10%,.
Cc1ccc(S(=O)(=O)N2CCN(CC(=O)N/N=C\c3ccc(Cl)c([N+](=O)[O-])c3)CC2)cc1,-13%,9%,20,?,-37%,-1
c1ccc2sc(SCSc3nc4ccccc4s3)nc2c1,.,.,29,.,.,11
O=C(Cc1ccccc1)Nc1ccc(CN2CCOCC2)cc1,i,-9%,81*,8%,15%,31*
Cc1ccc(NC(=O)CN2C(=O)NC(C)(c3ccccc3)C2=O)c(C)c1 (configuration not stated),-21%,-17%,2,-29%[46.1 µM],3%,-8
Cc1cccc(OCC(=O)Nc2cc(C)ccc2O)c1,.,?,30*,18%,-5%,21*
CC(NC(=O)c1ccc(N2CCCC2)c([N+](=O)[O-])c1)c1ccc(S(N)(=O)=O)cc1 (configuration not stated),-5%,-14%,-20,1%[46.1 µM],-3%[46.1 µM],4
Cc1cccc(C(=O)Nc2nc3ccc(S(C)(=O)=O)cc3s2)c1,.,.,88*,.,.,36*
CC(=O)c1c(C)oc2ccc(OCc3ccccc3)cc12,.,.,63*,.,.,31*
O=C(CSc1nnc(-c2ccccc2)c2ccccc12)NCC1CCCO1 (configuration not stated),.,.,3,.,.,-1
CN(CC1CCCO1)S(=O)(=O)c1ccc(C(=O)Nc2nccs2)cc1 (configuration not stated),.,.,22*,.,.,24*
C/C(=N\NC(=O)c1ccc(O)cc1)c1cccc(NC(=O)c2ccc(Cl)cc2)c1,i,-8%,.,?,?,.
O=[N+]([O-])c1ccc(-n2nnnc2-c2ccccc2)cc1,.,.,-5,.,.,4
CC(C)Cc1nn2c(=O)cc(COC(=O)c3ccc4c(c3)OCO4)nc2s1,-6%,0%,.,.,14%[46.1 µM],.
Cc1cccc(C(=O)Nc2sc(-c3ccccc3)cc2C(=O)O)c1,.,.,127*,.,.,46*
CCc1ccccc1Nc1nc(-c2cccnc2)cs1,.,.,23,.,.,19*
O=[N+]([O-])c1ccc(C2CN=C(Nc3ccccc3)S2)cc1 (configuration not stated),i,-15%,77*,0%[46.1 µM],-1%[46.1 µM],57*
Cc1cccn2c(=O)c3cc(C(=O)NC(C)c4ccccc4)c(=N)n(CCCn4ccnc4)c3nc12 (configuration not stated),-12%,-18%,-9,4.5µM*,?,1
CCc1cc2c(=O)c(-c3nc4ccccc4[nH]3)coc2cc1OC(=O)N1CCOCC1,.,.,43,15%,5%,24*
COc1ccc(-c2ccc3ccccc3n2)cc1OC,-21%,-17%,133*,-1%[46.1 µM],-11%,46*
COc1ccc(NC(=O)c2cccc(N3C(=O)C4C5C=CC(C6CC56)C4C3=O)c2)c(OC)c1 (configuration not stated),-5%,-17%,0,?,18µM*,-3
O=C(O)c1ccccc1-c1ccccc1C(=O)Nc1ccc(OC(F)(F)F)cc1,.,.,-9,.,.,-1
SMILES,Vaccinia mCherry,Vaccinia Venus,Shiga toxin inh,MARV entry inh,Lassa entry inh,Cycloheximide cs
CCc1ccc(OCC(=O)N/N=C(\C)c2ccc(-n3ccnc3)cc2)cc1,-3%,-8%,51*,?,-30%,16*
COc1ccccc1NS(=O)(=O)NC(=O)c1cn(C)c2ccccc12,.,.,10,.,.,12
O=C1c2ccccc2CCC1C(O)c1ccccn1 (configuration not stated),.,.,46,12%,14%,39*
Cc1[nH]cnc1C(=O)N/N=C/c1ccc([N+](=O)[O-])s1,-23%,?,55*,?,-10%[46.1 µM],24*
CC(N)c1csc(Nc2ncccn2)n1 (configuration not stated),-7%,?,.,.,.,.
Nc1ncc(-c2ccccc2)c(-c2ccc(O)cc2O)n1,?,-16%,-8,?,5%[46.1 µM],-5
Cc1ccc(Nc2nc(Cl)nc(NC3CCCCC3)n2)cc1,?,?,62*,?,-26%,25*
CCOc1cccc(CC(=O)N2CCc3c([nH]c4ccccc34)C2c2ccccc2)c1OCC (configuration not stated),-16%,-15%,.,.,?,.
COc1cccc(NC(=O)Nc2ccc(C)c(Cl)c2)c1,-19%,-15%,78*,1%[46.1 µM],23%,45*
CCOc1ccc(S(=O)(=O)Nc2ccc3c(c2)c(C(C)=O)c(C)n3S(=O)(=O)c2ccc(OCC)cc2)cc1,-23%,-21%,.,.,?,.
O=C(Nc1ccc(Cl)cc1)Nc1ccccc1C(=O)O,i,-9%,35,?,?,23*
O=C(Nc1nccs1)c1cccc(NC(=O)C(F)(F)F)c1,.,.,73*,.,.,18*
COc1cccc(-c2csc(Nc3ccc(Oc4ccccc4)cc3)n2)c1,26%,-11%,.,.,.,.
CC(=O)c1ccc(C(=O)NC2CC(C)(C)Cc3c2cnn3-c2ccccc2)cc1 (configuration not stated),-2%,-9%,17,25%,12%,19*
COc1ccc2c(c1O)-c1cc(O)cc3c1[C@@H](C2)N(C)CC3,-9%,-11%,.,.,.,.
Cn1cc([N+](=O)[O-])c(C(=O)NCC(=O)O)n1,-5%,-5%,-20,.,.,2
O=C(O)CC1(CC(=O)N2CCC(C(=O)O)CC2)CCCC1,i,-11%,-1,3%[46.1 µM],13%[46.1 µM],-5
Oc1ccc(-c2cn3cc(C(F)(F)F)ccc3n2)cc1,i,-2%,18,5.8µM*,2µM*,10
COc1ccccc1CNC(=O)CCCCn1c(=O)c2ccccc2n(Cc2c(C)cc(C)cc2C)c1=O,3%,-1%,.,11%[46.1 µM],-7%[46.1 µM],.
O=C(Nc1ccccc1N1CCOCC1)c1cccnc1Cl,1%,4%,-4,0%[46.1 µM],1%,3
CC(C)c1ccc(NC2CCCN(C(=O)c3ccoc3)C2)cc1 (configuration not stated),.,.,32*,.,.,24
